Six1-Eya2 blk – qHTS Assay for Inhibitors of the Six1/Eya2 Interaction; Homeobox protein SIX1 (Homo sapiens) + Protein phosphatase EYA2 (Homo sapiens), …; AlphaScreen GST-Six1/His-Eya2 binding, biochemical; hits give low values; activity change, % (no concentration beside the values); actives 0.56% (n = 360,000); AID 651725, 2012; in the data active means activity change below about -65%; inconclusive means mostly about -30% to -63%
Target sequence (O00167 whole entry, looked up): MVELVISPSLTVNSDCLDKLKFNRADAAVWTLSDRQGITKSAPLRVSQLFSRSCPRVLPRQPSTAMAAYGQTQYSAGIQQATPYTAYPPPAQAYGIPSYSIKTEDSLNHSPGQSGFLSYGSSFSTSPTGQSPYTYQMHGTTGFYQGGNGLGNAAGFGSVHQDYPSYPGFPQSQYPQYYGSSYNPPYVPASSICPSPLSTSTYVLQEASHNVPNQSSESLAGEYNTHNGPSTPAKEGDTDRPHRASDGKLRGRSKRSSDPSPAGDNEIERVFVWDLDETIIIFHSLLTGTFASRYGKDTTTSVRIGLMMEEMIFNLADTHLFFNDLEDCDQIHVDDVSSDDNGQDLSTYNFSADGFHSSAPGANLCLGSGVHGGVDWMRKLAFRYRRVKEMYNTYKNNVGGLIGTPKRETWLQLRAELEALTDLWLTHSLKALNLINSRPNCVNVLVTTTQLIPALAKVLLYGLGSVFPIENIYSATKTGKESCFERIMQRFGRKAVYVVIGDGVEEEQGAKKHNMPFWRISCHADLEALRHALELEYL
Target sequence (Q15475 whole entry, looked up): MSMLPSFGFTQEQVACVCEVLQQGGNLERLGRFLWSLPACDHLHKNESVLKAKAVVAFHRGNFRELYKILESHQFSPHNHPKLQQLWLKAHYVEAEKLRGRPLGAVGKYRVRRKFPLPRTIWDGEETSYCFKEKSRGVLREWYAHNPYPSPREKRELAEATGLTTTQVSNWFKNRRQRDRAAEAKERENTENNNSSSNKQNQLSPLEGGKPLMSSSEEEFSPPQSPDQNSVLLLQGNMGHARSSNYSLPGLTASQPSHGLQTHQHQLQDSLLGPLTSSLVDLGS
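AlphaScreen with GST-Six1 and His-Eya2 (5X mix: 250 nM and 500 nM), glutathione donor and nickel acceptor beads; buffer 50 mM Tris pH 8.0, 300 mM NaCl, 1 mM TCEP; 1 h at 37 C in the dark.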
RORg inh – qHTS for inhibitors of ROR gamma transcriptional activity; Nuclear receptor ROR-gamma (Mus musculus), P51450; Drosophila S2 Gal4-RORgamma UAS-luciferase reporter, 20 h; Potency, µM (doses to about 53.6 µM), for inactives: at the top dose activity change, negative = inhibition, most hits filed as inhibitors; actives 5.4% (n = 310,000); AID 2551, 2010; further: potency means the concentration at half of the fitted maximal effect; nearly all actives have a fitted effect of over 60% in size
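Schneider cells (Drosophila), stable Gal4 DBD–ROR gamma + UAS-luc; 1 hr cmpd preincubation; Cu2+ induction 700 uM final; 20 hr ambient; luminescence.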
PKM2 activator – qHTS Assay for Activators of Human Muscle isoform 2 Pyruvate Kinase | actives 0.34% (n = 260,000) | Potency, µM (series often up to 57.5 µM), for inactives: top-dose activation, hits mostly activators | purified PKM2, Kinase-Glo ATP luminescence, activation; response scale: 0% is enzyme alone, no compound; further: potency means the concentration at half of the fitted maximal effect; nearly all actives have a fitted effect of over 55% in size
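Kinase-Glo luminescence reports ATP generated from ADP (0.1 mM) and PEP (0.5 mM) by purified hPK-M2 after 1 h at room temperature, pH 7.2 imidazole buffer; intermediate enzyme activity allows detecting inhibitors and activators.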
Gal4-VP16 FLuc – VP16 counterscreen qHTS for inhibitors of ROR gamma transcriptional activity; Drosophila S2 Gal4-VP16 UAS-luciferase, luminescence, 20 h; Potency, µM (top dose mostly 53.6 µM), inactives show at the highest dose activity, negative = inhibition, most hits filed as inhibitors; actives 3.5% (n = 310,000);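 further: Gal4-VP16 expression switched on by copper sulfate through the metallothionein promoter; potency means the concentration at half of the fitted maximal effect; nearly all actives have a fitted effect of over 50% in size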
CtBP-E1A blk – qHTS Assay for Inhibitors of the CtBP/E1A Interaction; AlphaScreen GST-E1A/His-CtBP binding, 1536-well; hits give low values; activity change, % (test concentration not listed); actives 0.49% (n = 340,000); in the data active means activity change below about -65%; inconclusive means mostly about -30% to -63%
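AlphaScreen with 125 nM GST-E1A and 125 nM His-CtBP (5X stocks) in Tris pH 8.0, 300 mM NaCl, BSA, Tween 20, TCEP. Compounds preincubated 2 h at 37 deg C, then glutathione donor/nickel acceptor beads added for 1 h at 37 deg C in dark.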
The depositor's hits bear a star; ? = inconclusive; nt = not tested or not shown; [ ] = dose if it differs, or a comment. In the library only some 5.6% were active in any assay of this set; here they are far more common. Unless noted, the call rests on the fitted dose curve; in most records, active means well fitted curve in the direction sought with a large enough effect; inconclusive means small, poorly fitted or top-dose-only effect, or another doubt; inactive means no such curve, though single readings can be large; an effect the other way counts as inactive or inconclusive. On the % scale 0 is the no-effect control and ±100 the full control effect.

SMILES	Six1-Eya2 blk	RORg inh	PKM2 activator	Gal4-VP16 FLuc	CtBP-E1A blk
COc1ccc(N/C=C/C(=C(C#N)C#N)N(C)C)cc1	-7	0%	-5%	6%	2
Cc1cc(C)c(C)c(S(=O)(=O)NC2CCN(Cc3ccccc3)CC2)c1C	-11	-1%	4%	-3%	-10
COc1ccc(NC(=S)N2CCN(C/C=C/c3ccccc3)CC2)cc1OC	-14	10µM*	0%	8%	-7
CC(=NNC(=O)c1cccc(S(=O)(=O)N2CCCC2)c1)c1ccccc1	13	nt	nt	nt	0
O=C(CC1SC(=O)N(c2ccccc2)C1=O)Nc1ccc(Br)cc1 (stereo unspecified)	3	-26%	1%	7%	6
C/C(=N\NC(=S)NCc1ccccc1)c1ccc(C)o1	-14	2.2µM*	0%	7.1µM*	-26
CC(C)(C)NNC(=S)Nc1cccc(F)c1	6	0.63µM*	-1%	3.5µM*	5
O=C(NCCCN1CCCC1=O)c1ccc(Cl)c(Cl)c1	7	39%	0%	5%	-9
Cc1ccc(NN2C(=O)C=CC2=O)cc1	2	4%	-7%	-13%	-6
COc1ccc(-c2nnc(NC(=O)c3ccccc3C)o2)cc1	-18	0.63µM*	-7%	0.79µM*	-16
CCc1ccc(S(=O)(=O)NC(=S)NC2CCCCC2)cc1	0	3.5µM*	3%	5.6µM*	-3
CCCn1c(=N)n(CC(=O)C(C)(C)C)c2ccccc21	-17	?	13%	1%	-9
CCN(CC)S(=O)(=O)c1ccc(C(=O)NCc2n[nH]c(=S)n2-c2ccc(Cl)c(Cl)c2)cc1	0	1%	10%	-21%	-7
O=C(O)c1nn2c(C(F)(F)F)cc(-c3cccs3)nc2c1Cl	-74*	-4%	-16%	-9%	-67*
S=C(NCCSCc1ccc(Cl)cc1Cl)Nc1ccccc1	-1	3.2µM*	-2%	4µM*	-8
O=C(COC(=O)CC1CC2CCC1C2)Nc1cccc(S(=O)(=O)NC2=NCCCCC2)c1 (stereo unspecified)	-20	3%	-5%	-26%	-2
CSC(=S)N/N=C(\C)c1ccccc1	-13	0.45µM*	8%	4.5µM*	-3
COc1ccc2nc(N/C(N)=N/C(=S)Nc3c(C)cccc3C)nc(C)c2c1	-27	16%	3%	-6%	nt
Cc1ccsc1/C=N/n1c(-c2ccccn2)n[nH]c1=S	-78*	?	-14%	?	?
COC(=O)c1ccc(C)c(-n2c(C)cc(C=O)c2C)c1	5	3%	16%	-7%	6
Brc1ccc2nc(-c3c[nH]c4ccccc34)cn2c1	-17	0.2µM*	4%	?	-24
CN1CCC(=O)N([C@H](COc2ccccc2)Cc2ccccc2)CC1	1	-10%	1%	-8%	0
C/C(=N\NC(=S)NCc1ccccc1)c1cccs1	1	0.45µM*	0%	2µM*	-15
CC(=O)Nc1cc(-c2ccc(Cl)cc2)[nH]n1	-2	0%	-16%	-14%	7
COCCNC(=S)N/N=C(\C)c1ccccc1O	-69*	0.2µM*	-1%	0.45µM*	?
SMILES	Six1-Eya2 blk	RORg inh	PKM2 activator	Gal4-VP16 FLuc	CtBP-E1A blk
O=C(NC(c1ccccc1)c1ccccc1)c1ccccc1	-11	nt	nt	nt	-17
O=C(/C=C/c1ccco1)Nc1scc(-c2ccccc2)c1C(=O)O	-1	10µM*	-15%	?	-1
CCc1nnc(NC(=O)CSc2nc3cccnc3n2C2CCCCC2)s1	-3	10µM*	?	?	-1
CCCCN(CC)Cc1ccc(CNC(=S)Nc2c(C)cc(C)cc2C)o1	-7	3.2µM*	-14%	6.3µM*	-2
O=C(COC(=O)C12CC3CC(CC(Br)(C3)C1)C2)Nc1ccc2[nH]c(=O)[nH]c2c1	15	nt	nt	nt	0
CC1(C)OC(c2ccccc2)=C/C(=C/C=Nc2ccccc2)O1	-10	-11%	2%	31%	5

From PubChem
